KCNQ2 pot: KCNQ2 (rat) channel potentiation; CHO-K1 KCNQ2, FluxOR thallium flux fluorescence; stronger effect = higher value; B-score at 10 µM; 310,000 compounds, 0.54% hits;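 active means fluorescence ratio B-score at least 3 SD of library B-scores, with initial fluorescence B-score within 3 of them, cut at about 5.3 in these data; same plate scores as AID 2156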;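 further: B-score of peak minus minimum over baseline fluorescence ratio after K+ and Tl+ stimulus; positive B-score means potentiation of KCNQ2 with more thallium influx and brighter signal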
KCNQ2 block: blocks the rat KCNQ2 potassium channel. CHO-K1 KCNQ2, FluxOR thallium flux, 20 min; stronger effect = lower value. O88943. B-score at 10 µM. 310,000 compounds, 1.1% hits;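 active means fluorescence ratio B-score at most minus 3 library SDs, with starting brightness B-score within 2 library SDs, cut at about -5.5 in these data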
Numbers stand for hits; . = inactive; / = no result shown. Hits are enriched below; roughly 1.6% of the tested compounds scored in any of these assays.

SMILES	KCNQ2 pot	KCNQ2 block
COc1ccccc1CNC(=O)[C@H](Cc1c[nH]c2ccccc12)NC(=O)[C@@H]1Cc2ccccc2CN1	.	-6.8
CCOc1ccccc1NC(=O)c1nc(S(=O)(=O)Cc2ccccc2)ncc1Cl	.	.
O=C(Nc1ccccc1F)C1CC1c1ccccc1 (stereo not given)	.	.
CCN(CC(=O)NC(=O)NC1CCCCC1)Cc1ccccc1	/	.
CCOc1ccc2nc(N3C(=O)/C(=C/c4ccc(Cl)cc4)NC3=S)sc2c1	15.2	.
COc1cc2ccccc2cc1C(=O)Nc1sc2c(c1C(N)=O)CCN(C(C)C)C2	.	-5.9
Clc1cccc(-c2nnc(SC/C=C/c3ccccc3)n2Cc2ccco2)c1	.	-8.3
CC(=O)C(Sc1nnnn1-c1ccc(O)cc1)c1ccccc1 (stereo not given)	/	.
O=C(CSc1nnc(Cc2cccs2)n1Cc1ccco1)Nc1ccc(Br)cc1	.	-6.7
O=C(c1nc2ccc(Cl)cn2c1CNCC[C@@H]1C[C@@H]2C=C[C@H]1C2)N1CCCCCCC1	.	-5.8
Cc1nc(N2CCN(c3ccccc3)CC2)nc2c1C(=O)CC(c1ccccc1)C2 (stereo not given)	.	-6.13
FC(F)(F)COc1ccc(-n2ccnc2)nn1	/	.
CCN(CC(=O)Nc1ccccc1OC)C(=O)CCOc1ccc(C(C)(C)C)cc1	.	-6.3
O=C(Nc1ccccc1N1CCOCC1)c1cc2c(s1)CCCCC2	/	.
CCN1CCN(c2oc(COc3ccc(Cl)cc3)nc2C#N)CC1	/	.
Cc1cc(Nc2ccccc2)n(-c2cccc(Cl)c2)n1	.	-6
CC1(C)Cc2ccccc2C(CSc2ccccc2C(=O)O)=N1	.	-6
Cc1cccc(N2CCN(CC(=O)NCc3ccc(Cl)cc3)CC2)c1C	/	.
COc1ccc(CNC(=O)c2noc(C)c2[N+](=O)[O-])cc1	.	.
COc1ccc(OC)c(NC(=S)N2CCN(Cc3ccccc3)CC2)c1	.	.
CCOC(=O)/C(=N\Nc1cc(Cl)ccc1Cl)N1CCOCC1	.	.
COC(=O)c1cccc(NC(=O)c2cc(OC)c(OC)c(OC)c2Br)c1	/	.
CC(NC(=O)Nc1ccc(Cl)cc1)C1CCCO1 (stereo not given)	/	.
O=C(CSc1nnc(SCc2ccc(Cl)cc2)s1)N/N=C/c1c(Cl)cccc1Cl	5.4	.
C1=C(CCNCC2CC2)CCCC1	.	.
SMILES	KCNQ2 pot	KCNQ2 block
O=C(c1cc(Cl)nc2ccccc12)N1CCc2ccccc2C1	/	.
O=C(Nc1c2c(nn1-c1ccc(F)cc1)CS(=O)C2)c1ccc(S(=O)(=O)N2CCOCC2)cc1 (stereo not given)	.	.
Cc1cc(C)c(NC(=O)CCCC(=O)O)c(Cl)c1	/	.
CCOC(=O)C1CCN(C2=C(NS(=O)(=O)c3ccc(Cl)cc3)C(=O)c3ccccc3C2=O)CC1	/	.
FC(F)(F)c1ccc(C2[C@H]3CN(Cc4cccnc4)[C@H](c4ccccc4)C34CC2(c2cccnc2)C4)cc1 (stereo not given in full)	.	-7.17
COc1ccccc1NC(=O)C(=O)NCC(c1ccco1)N1CCc2ccccc2C1 (stereo not given)	/	.
CC1(C)CC(=O)C2=C(C1)OC1=C(C2)C(=O)CC(C)(C)C1	.	-6.03
CCN(CC(=O)NCc1ccc(Cl)cc1)C(=O)CSc1ccc(F)cc1	/	.
Cc1onc(-c2c(Cl)cccc2Cl)c1/C(N)=N/OC(=O)C(C)(C)C	.	.
CCN1CCN(C(=O)c2cc(-c3cccnc3)nc3ccc(Br)cc23)CC1	.	-8.31
Cc1ccc(C)c(CSC2=NN3CCCC(=O)N=C3S2)c1	.	.
COc1ccccc1-n1c(SC)nc2c(sc(=S)n2-c2ccccc2)c1=O	.	.
COc1ccc(C)cc1NC(=O)C(Sc1nnnn1C)c1ccccc1 (stereo not given)	/	.
COc1ccccc1-n1c(=S)sc2c(=O)n(Cc3ccco3)c(SC)nc21	.	-6.9
Cc1ccc(/C(O)=C2\C(=O)C(=O)N(CC(C)O)C2c2ccccn2)cc1 (stereo not given)	.	.
COc1ccc(C)cc1NC(=O)C(OC(=O)Cn1cnc2c1c(=O)n(C)c(=O)n2C)c1ccccc1 (stereo not given)	.	.
CCn1c(C)nc2cc(C(=O)NNC(=S)Nc3ccc(OC)cc3)ccc21	/	.
COc1ccc(CC(=O)Nc2ccccc2N2CCCC2)cc1OC	.	.
CCN(CC(=O)NCc1cccs1)C(=O)c1ccc(-c2cccc(C(F)(F)F)c2)o1	.	-7.6
Cc1ccc(NC(=O)NCC2CCN(Cc3cccc(Cl)c3)CC2)c(Cl)c1	6.5	.
NS(=O)(=O)c1ccc(CCNC(=O)c2cc3ccccc3s2)cc1	/	.
Cc1onc(-c2c(Cl)cccc2Cl)c1CO/N=C(\C#N)c1c(Cl)cccc1Cl	.	-5.55
COc1ccc(S(=O)(=O)N/N=C(/C)c2ccncc2)cc1OC	.	.
N#CCCN(C(=O)COC(=O)C1CCN(S(=O)(=O)c2cccs2)CC1)c1ccccc1	.	.
CSc1ccc(-c2sc(Nc3cccc4ccccc34)n[n+]2-c2ccccc2)cc1	.	-5.6
SMILES	KCNQ2 pot	KCNQ2 block
N=C1C(=O)OCC1c1ccccc1NC(=O)CN1CCOCC1 (stereo not given)	/	.
CC1CCCCC1NC(=O)CN1CCC(NC(=O)c2cccc(F)c2)CC1 (stereo not given)	/	.
COc1ccc(CCN2CC(C(=O)N(C)CCOc3ccccc3)CCC2=O)cc1 (stereo not given)	/	.
CC(C)(C)C(=O)Nc1c2c(nn1-c1ccccc1)CSC2	.	-8.16
Cc1occc1C(=O)N/N=C/c1ccccc1[N+](=O)[O-]	.	.
CCOc1ccc(Cl)cc1CNCCCSc1ncccn1	/	.
FC(F)(F)c1cccc(Oc2nc(-c3ccccc3)nnc2C(F)(F)F)c1	/	.
Cc1ccc(C(C[N+](=O)[O-])c2c(N)n(C)c(=O)n(C)c2=O)cc1 (stereo not given)	.	-8
Cc1sc(NC(=O)c2ccco2)c(C(c2cccnc2)N2CCN(CCO)CC2)c1C (stereo not given)	.	.
Cc1cccc(-n2cnc3c(sc4nc(N5CCOCC5)c5c(c43)CCCC5)c2=O)c1	.	.
COC(=O)c1cn(C(=O)c2cc(Br)ccc2Cl)c2ccccc12	.	-6.07
N#Cc1ccc(C(=O)CSc2n[nH]c(=O)n2-c2cccnc2)cc1	.	.
Nc1nc(CSCCO)nc(Nc2ccccc2)n1	.	.
Cc1ccc(CC(=O)N(Cc2ccccc2)c2ccccn2)cc1	/	.
CCn1cc(C(=O)NCCN(C)CCc2ccccc2)c(=O)c2cc(S(=O)(=O)N(C)C)ccc21	.	.
NCCOc1ccc(C23CC4CC(CC(C4)C2)C3)cc1	/	.
Clc1cccc2c1Sc1ccccc1CC2N1CCNCC1 (stereo not given)	.	-7.86
CCOC(=O)C1CCCN(C2=C(NS(=O)(=O)c3ccc(Br)cc3)C(=O)c3ccccc3C2=O)C1 (stereo not given)	.	-6.72
Cc1cc(=O)[nH]c(SCC(=O)Nc2cc(S(=O)(=O)N(C)C)ccc2Cl)n1	.	.
